The values below come from PubChem BioAssay (Tox21).

Each structure is given as a SMILES string. Results filed as inconclusive are left out. Values without a mark were called inactive. Calls of active or inactive are those of the source. Unless noted, calls follow the shape of the dose curve; as a rule, active = well fitted curve in the direction sought with a large enough effect in the repeat runs; inconclusive = weak or mixed curves; inactive = no such curve, though single readings can be large; an effect the other way counts as inactive or inconclusive.

A short description of test [1]: qHTS assay to identify small molecule agonists of the estrogen related receptor signaling pathway with the pleiotropic PPARgamma coactivator (PGC) (AID 1224823). The procedure, abridged:
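Cell-based luciferase assay in the NTP-supplied PGC/ERR line, 2,000 cells/well; 18 h compound exposure at 37 C, luminescence after One-Glo.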
(In qHTS, concentration-response curves come from the screen itself.)

The target of test [2] is Luciferin 4-monooxygenase (Photinus pyralis) (UniProt P08659). In words: qHTS assay to identify small molecule inhibitors of firefly luciferase (AID 1224835). Also: nearly all actives have a fitted effect of over 25% in size. Also: potency is read from the fitted curve at half-maximal effect. As to activity change, negative = inhibition: series mostly up to about 120 µM. In a few lines: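 Biochemical qHTS: compounds run as interplate titrations against purified firefly enzyme, with D-luciferin and ATP each at its KM concentration. Light output recorded by CCD imaging.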
Test [3] can be described thus: qHTS assay to identify small molecule agonists of the constitutive androstane receptor (CAR) signaling pathway - cell viability counter screen (AID 1224836). Also: series mostly up to about 92 µM; nearly all actives have a fitted effect of over 45% in size. In a few lines:
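Viability read-out: CellTiter-Fluor fluorescence after 23 h compound exposure at 37 C/5% CO2 in double-stable HepG2-CYP2B6-hCAR cells, with PK11195 present at 0.75 uM final; compounds tested in 15-point titration.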

The nature of test [4]: qHTS assay to identify small molecule antagonists of the constitutive androstane receptor (CAR) signaling pathway - cell viability counter screen (AID 1224837). Also: series mostly up to about 92 µM; nearly all actives have a fitted effect of over 45% in size. The procedure, abridged:
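HepG2 cells stably carrying hCAR and CYP2B6-2.2kb reporter, stimulated with 50 nM CITCO and compounds at 15 concentrations for 23 h at 37 C. Viability measured by CellTiter-Fluor fluorescence.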

Test [5] addresses Nuclear receptor subfamily 1 group I member 3 (Homo sapiens) (UniProt Q14994). Nature of the test: qHTS assay to identify small molecule antagonists of the constitutive androstane receptor (CAR) signaling pathway (AID 1224838). Also: nearly all actives have a fitted effect of over 40% in size. Also: potency is read from the fitted curve at half-maximal effect. In a few lines: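 HepG2 cells stably carrying hCAR and a CYP2B6-2.2kb luciferase reporter, seeded 4 hrs before compound (15 concentrations). Stimulated with 50 nM CITCO for 24 hr at 37 C. ONE-Glo luminescence read after 30 min at room temperature.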

Test [6] has the same target. Nature of the test: qHTS assay to identify small molecule agonists of the constitutive androstane receptor (CAR) signaling pathway (AID 1224839). Also: nearly all actives have a fitted effect of over 15% in size. Also: potency is read from the fitted curve at half-maximal effect. As to activation: series mostly up to about 92 µM. In a few lines:
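Luminescence read-out (ONE-Glo, 30 min, room temperature) from double-stable HepG2-CYP2B6-hCAR cells exposed 24 h to 15-point compound series in presence of 0.75 uM PK11195 final.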

Test [7] is described as follows: qHTS assay to identify small molecule antagonists of the estrogen related receptor signaling pathway with the pleiotropic PPARgamma coactivator (PGC) from Tox21 10K library - cell viability counter screen (AID 1224840; active = well fitted cell-killing curve with a large enough effect in the repeat runs, not every such curve was filed as active; also: nearly all actives have a fitted effect of over 40% in size). The procedure, abridged:
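PGC/ERR cells (2,000/well) plated 6 h, then compound-treated for 17.5 h at 37 C. Viability measured by CellTiter-Fluor fluorescence after 30 min at 37 C, multiplexed with the pathway assay.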

The nature of test [8]: qHTS assay to identify small molecule antagonists of the estrogen related receptor signaling pathway with the pleiotropic PPARgamma coactivator (PGC) from Tox21 10K library (AID 1224841; call rule not given here; also: actives are mostly falling curves and most rising ones were filed inactive; nearly all actives have a fitted effect of over 50% in size; also: potency is read from the fitted curve at half-maximal effect; as to activity, negative = inhibition: series mostly up to about 92 µM). The procedure, abridged:
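PGC/ERR cell line, 2,000 cells/well, pre-incubated 6 hours at 37 C, then exposed to compounds for 18 hours at 37 C; luciferase read with One-Glo luminescence after 30 min at room temperature.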

A short description of test [9]: qHTS assay to identify small molecule antagonists of the estrogen related receptor (ERR) signaling pathway from Tox21 library - cell viability counter screen (AID 1224834). Also: nearly all actives have a fitted effect of over 30% in size. In a few lines: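 ERR reporter cells, 2,000 per well, rested 6 h, then exposed to compound in DMSO for 17.5 hours at 37 C. Viability read as fluorescence after 30 min with CellTiter-Fluor.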
Test [10] can be described thus: qHTS assay to identify small molecule agonists of the estrogen related receptor signaling pathway with the pleiotropic PPARgamma coactivator (PGC) from Tox21 10K library (AID 1224842). Also: nearly all actives have a fitted effect of over 15% in size. In a few lines:
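PGC/ERR reporter cell line, 2,000 cells per well, incubated 6 h at 37 C before 23 nL compound in DMSO was added. After 18 h at 37 C, One-Glo luminescence read following 30 min at room temperature.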
% is scaled to controls: 0 for no effect and ±100 for the full control effect.

Chain of Nuclear receptor subfamily 1 group I member 3 (Homo sapiens) (Q14994 whole entry, looked up): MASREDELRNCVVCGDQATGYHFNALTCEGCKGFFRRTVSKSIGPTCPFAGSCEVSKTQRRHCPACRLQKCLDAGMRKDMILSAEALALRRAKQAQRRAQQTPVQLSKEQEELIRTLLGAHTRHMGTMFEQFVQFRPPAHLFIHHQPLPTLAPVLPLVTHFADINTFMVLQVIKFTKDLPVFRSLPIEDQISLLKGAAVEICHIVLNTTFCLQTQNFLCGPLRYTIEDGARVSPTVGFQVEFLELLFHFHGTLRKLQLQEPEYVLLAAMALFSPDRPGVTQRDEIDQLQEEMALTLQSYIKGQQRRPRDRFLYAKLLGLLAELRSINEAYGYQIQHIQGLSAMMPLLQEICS
Chain of Luciferin 4-monooxygenase (Photinus pyralis) (P08659 whole entry, looked up): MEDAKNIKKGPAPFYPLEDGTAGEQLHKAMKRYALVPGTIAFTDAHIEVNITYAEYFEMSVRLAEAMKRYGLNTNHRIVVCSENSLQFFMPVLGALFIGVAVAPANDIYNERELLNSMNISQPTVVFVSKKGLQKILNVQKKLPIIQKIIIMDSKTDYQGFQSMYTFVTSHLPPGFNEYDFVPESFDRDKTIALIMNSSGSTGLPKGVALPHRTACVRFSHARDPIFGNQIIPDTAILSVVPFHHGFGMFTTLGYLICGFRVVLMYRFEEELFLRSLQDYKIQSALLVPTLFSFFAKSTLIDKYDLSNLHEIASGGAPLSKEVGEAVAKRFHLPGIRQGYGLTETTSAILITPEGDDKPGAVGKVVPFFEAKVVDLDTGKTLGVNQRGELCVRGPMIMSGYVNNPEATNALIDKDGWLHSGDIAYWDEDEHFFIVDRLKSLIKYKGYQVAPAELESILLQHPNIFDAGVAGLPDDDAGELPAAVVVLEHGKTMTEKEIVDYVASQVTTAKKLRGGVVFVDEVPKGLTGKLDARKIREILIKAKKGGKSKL

In the case of `O=C1N(c2ccccc2)c2ccccc2C1(Cc1ccncc1)Cc1ccncc1`, the compound was called inactive in test [1]. Also, the Potency result in test [2], in test [3], in test [4], in test [5], in [6] and in test [7] was “inactive” throughout. In test [8], the Potency entry is “inactive”.

Turning to `Nc1ccc2ccccc2c1S(=O)(=O)O`, the Potency result in [9], in test [3], in test [4], in test [5] and in [7] was “inactive” in each case. Besides, the values for the Potency in test [2] and in test [6] were 32.4 µM (active) and 22.1 µM (active), respectively.

Regarding `COc1cc(N)c(Cl)cc1C(=O)NC1CCN(Cc2ccccc2)CC1`, the Potency entry in [9], in test [2], in test [3], in test [4], in [5] and in test [7] was “inactive” in each case. The Potency in test [6] was 6.68 µM (active).

For the compound `CC(C)c1ccccc1`, the Potency entry in test [9], in test [2], in test [3], in test [4], in test [5] and in test [6] was “inactive” each time. Besides, the Potency result in [7] was “inactive”.

Consider `CCN[C@H]1CN(CCCOC)S(=O)(=O)c2sc(S(N)(=O)=O)cc21`, for which the Potency result in test [9], in test [2], in test [3], in [4], in test [5] and in test [6] was “inactive” in each case. Further, the Potency entry in [7] is “inactive”.

`CC(C)(C)C1CCCCC1=O` (stereo not given): the Potency result in test [9], in test [2], in test [3], in test [4], in test [5] and in [6] was “inactive” throughout. For the same compound, the Potency result in test [7] was “inactive”.

For `CC1=C(O)C(=O)OC1C` (stereo not given), the Potency result in test [9], in test [2], in test [3], in test [4], in test [5] and in test [6] was “inactive” in each case. The Potency entry in [7] was “inactive”.

Consider `CCCN(CCC)C(=O)C(CCC(=O)O)NC(=O)c1ccccc1` (stereo not given), for which, in test [1], the result was inactive. Besides, the Potency result in [9], in test [2], in [3], in test [4], in test [5] and in test [6] was “inactive” throughout. Further, the Potency entry in [7] and in [8] was “inactive” each time.

On to `CN1CCN(C2=Nc3ccccc3Oc3ccc(Cl)cc32)CC1`, for which, in test [1], the result was inactive. The Potency result in test [2], in [4], in [5], in test [7] and in test [10] was “inactive” each time.

With `CN1CCN(C2=Nc3cc(F)ccc3Cc3ccccc32)CC1`, the Potency result in test [9], in test [2], in test [3], in test [4], in test [5] and in test [6] was “inactive” in each case. The Potency result in [7], in test [8] and in [10] was “inactive” throughout.

Consider `c1ccc(CN(CC2=NCCN2)c2ccccc2)cc1`, for which the Potency entry in test [9], in test [2], in test [3], in test [4], in test [5] and in test [6] was “inactive” each time. Further, the Potency entry in test [7], in [8] and in test [10] was “inactive” in each case.

With `CC1(O)CSC(C)(O)CS1` (stereo not given), the Potency result in test [9], in test [2], in [3], in test [4], in [5] and in test [6] was “inactive” throughout. Further, the Potency result in test [7] is “inactive”.

In the case of `C[C@]12C(=O)OC(=O)[C@H]1[C@H]1C=C[C@@H]2C1`, the Potency result in test [9], in test [2], in test [3], in test [4], in test [5] and in test [6] was “inactive” each time. Further, the Potency result in test [7], in [8] and in test [10] was “inactive” each time.

`CC1=CC(=O)CC(C)(C)C1=O`: the Potency entry in test [9], in [2], in test [3], in test [4], in [5] and in test [6] was “inactive” each time. In addition, the Potency result in [7] was “inactive”.

As to `COC(=O)c1ccc(OC)cc1`, the Potency result in [9], in test [2], in test [3], in test [4], in test [5] and in test [6] was “inactive” each time. Also, the Potency result in test [7], in test [8] and in test [10] was “inactive” throughout.

As for `CC1(C)S[C@@H]2[C@H](NC(=O)C(C(=O)O)c3ccccc3)C(=O)N2[C@H]1C(=O)O` (stereo not given in full), the Potency result in test [9], in test [2], in [3], in [4], in [5] and in test [6] was “inactive” in each case. The Potency entry in [7], in test [8] and in test [10] was “inactive” throughout.

For the compound `CCOC(=O)CS`, the Potency result in [9], in [2], in [3], in test [4], in test [6] and in [7] was “inactive” in each case. In addition, the Potency result in test [10] is “inactive”. Moreover, the Potency in test [5] is 56 µM (active); in [8], 14.1 µM (active).

As to `Cc1ccc([N+](=O)[O-])cc1Cl`, the Potency result in test [9], in test [2], in test [3], in test [4], in test [5] and in test [6] was “inactive” each time. Besides, the Potency result in test [7] and in test [8] was “inactive” in each case.

For `COc1cc2c(cc1N)oc1ccccc12`, the Potency result in test [9], in test [3], in [4], in [5], in [7] and in test [8] was “inactive” throughout. The Potency in [2] was 36.3 µM (active); in [6], 31.3 µM (active).

As to `CC(C)CCCCCCc1ccc(OCCOCCO)cc1`, the Potency result in test [9], in test [2], in test [3], in [4], in [5] and in test [6] was “inactive” throughout. Besides, the Potency result in test [7] and in [8] was “inactive” in each case.

For the compound `O=C1CCCc2ccccc21`, the Potency entry in [9], in [2], in [3], in [4], in test [5] and in test [6] was “inactive” throughout. For the same compound, the Potency result in test [7] and in [8] was “inactive” throughout.

For the compound `CCCOc1ccc2c(c1)CC[C@@H]1[C@@H]2CC[C@]2(C)C(OC)CC[C@@H]12` (stereo not given in full), the Potency result in [9], in test [2], in test [3], in test [4], in [5] and in test [6] was “inactive” each time. Also, the Potency entry in test [7], in test [8] and in [10] was “inactive” each time.

For `CCCCCCCCCC/C=C/C#N`, the Potency entry in test [9], in test [2], in test [3], in test [4], in [5] and in test [6] was “inactive” each time. The Potency result in test [7] and in test [8] was “inactive” throughout.

For the compound `Cc1ccc(C)c(N)c1`, the Potency entry in [9], in test [2], in test [3], in test [4], in test [5] and in [6] was “inactive” throughout. Besides, the Potency result in test [7] and in test [8] was “inactive” each time.

As for `CCOc1ccc(NC(N)=O)cc1`, the Potency entry in test [9], in test [2], in test [3], in [4], in test [5] and in [6] was “inactive” each time. The Potency result in test [7] and in test [8] was “inactive” each time.

As for `CC(C)OC(C)C`, the Potency entry in test [9], in test [2], in test [3], in [4], in [5] and in test [6] was “inactive” throughout. Moreover, the Potency entry in test [7], in test [8] and in test [10] was “inactive” in each case.

Take `C[C@@H]1CN(c2c(F)c(F)c3c(=O)c(C(=O)O)cn(C4CC4)c3c2F)C[C@H](C)N1`: the viability change, negative = cytotoxic was 2.27% [at 19 µM] in [9], 4.91% [at 19 µM] in [3] and 2.41% [at 19 µM] in test [7]. Further, in [2], the activity change, negative = inhibition was 4.05% [at 23.6 µM]. The activity change, negative = cytotoxicity in test [4] was 2.19% [at 19 µM]. For the same compound, the activity, negative = inhibition in [5] is 14.9% [at 19 µM]; in test [8], 20.9% [at 19 µM]. Further, the activation in test [6] was 0.519% [at 19 µM].
